Most compounds without a hit are left out; they make up all but 12% or so of the library.
L3MBTL1 block – L3MBTL1 (human) inhibition; Q9Y468; AlphaScreen L3MBTL1–H3K9me1 peptide binding; Potency, µM (doses to about 57.1 µM), for inactives: at the top dose activity, negative = inhibition, hits mostly inhibitors; 230,000 tested, 0.66% active; also: % is scaled to controls: 0 for no effect and ±100 for the full control effect; nearly all actives have a fitted effect of over 60% in size
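First, the protein-peptide complex forms for 30 min at room temperature (L3MBTL1 50 nM, biotinylated H3K9me1 peptide 75 nM). Next, compounds are pin-transferred and incubated 30 min. Finally, AlphaScreen beads are added and read after 30 min.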
G9a block – inhibitors of human histone lysine methyltransferase G9a. Potency, µM (highest dose often 102 µM), for the others: at the top dose activity, negative = inhibition, most hits filed as inhibitors. AID 504332. 350,000 tested, 8.8% active. Q96KQ7. G9a H3K9 monomethylation, AlphaScreen, 2 h; also: % is scaled to controls: 0 for no effect and ±100 for the full control effect; nearly all actives have a fitted effect of over 75% in size
Target sequence (Q96KQ7 913-1193 limits assumed): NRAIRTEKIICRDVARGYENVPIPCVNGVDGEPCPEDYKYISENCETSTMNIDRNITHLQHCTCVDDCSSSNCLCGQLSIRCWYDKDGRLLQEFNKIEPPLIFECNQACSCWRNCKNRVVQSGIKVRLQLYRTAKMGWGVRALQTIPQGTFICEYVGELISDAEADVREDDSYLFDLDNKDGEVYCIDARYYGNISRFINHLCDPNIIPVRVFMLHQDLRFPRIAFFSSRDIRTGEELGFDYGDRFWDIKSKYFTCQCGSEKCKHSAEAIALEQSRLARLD
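Methyltransferase reactions run at room temperature for 2 h (20 nM enzyme, 500 nM biotin-H3K9 peptide, 20 uM SAM) after a 15 min compound preincubation; product detected by AlphaScreen beads and anti-H3K9me1 antibody.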
Sfp PPTase inh – Sfp phosphopantetheinyl transferase inhibition; 310,000 tested, 3.5% active; Potency, µM, for the others: largest response in the series, negative = inhibition, usual class: inhibitors; Biochemical Sfp PPTase activity, qHTS; Q9F4F7;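 also: the enzyme is Sfp with the accession as filed and its product quenches rhodamine fluorescence; 0% = enzyme reaction without inhibitor and -100% = no enzyme wells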
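Sfp 15 nM + cpd, 15 min RT; start w/ rhodamine-CoA 5 uM, BHQ-2-YbbR 12.5 uM (final); 50 mM Hepes pH 7.6, 10 mM MgCl2, 0.01% NP-40, 0.01% BSA; read 525/598 nm at 0 and 30 min.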
BAZ2B inh – inhibitors of human BAZ2B bromodomain; Q9UIF8; AlphaScreen BAZ2B-H3K14Ac peptide displacement; Potency, µM (series often up to 114 µM), inactives show at the top dose activity change, negative = inhibition, actives largely listed as inhibitors; 360,000 tested, 4.4% active; AID 504333; also: % is scaled to controls: 0 for no effect and ±100 for the full control effect; nearly all actives have a fitted effect of over 60% in size
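AlphaScreen displacement of biotin-H3(5-23)K14Ac peptide (50 nM final) from BAZ2B (50 nM final) in PBS pH 7.4, 0.01% Tween-20; complex preformed 30 min RT, then compounds (top 110 uM) 30 min RT, beads 20 min dark.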
JMJD2A Tudor – inhibitors of human JMJD2A Tudor domain; 390,000 tested, 4.4% active; AlphaScreen JMJD2A-Tudor / H3K4me3 peptide binding; O75164; Potency, µM (highest dose often 114 µM), for the others: top-dose activity change, negative = inhibition, most hits filed as inhibitors; also: % is scaled to controls: 0 for no effect and ±100 for the full control effect; nearly all actives have a fitted effect of over 50% in size
HP1b chromo inh – HP1-beta chromodomain-methylated histone interaction inhibition; P83916; AlphaScreen HP1-beta / biotin-H3K9me3 peptide binding; Potency, µM (series often up to 114 µM), for inactives: at the top dose activity change, negative = inhibition, hits mostly inhibitors; 390,000 tested, 0.56% active; AID 540317; also: nearly all actives have a fitted effect of over 70% in size
Target sequence (P83916 whole entry, looked up): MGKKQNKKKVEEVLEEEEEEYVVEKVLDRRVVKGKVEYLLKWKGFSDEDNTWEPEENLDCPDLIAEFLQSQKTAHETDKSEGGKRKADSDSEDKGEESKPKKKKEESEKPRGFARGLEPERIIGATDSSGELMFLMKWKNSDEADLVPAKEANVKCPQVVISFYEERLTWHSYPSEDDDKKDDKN
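HP1-beta protein (50 nM final) preincubated 30 min at room temperature with biotinylated H3(1-18)K9me3 peptide (50 nM) in PBS pH 7.4, 0.01% Tween-20, then compound added for 30 min. AlphaScreen streptavidin donor/nickel chelate acceptor beads (10 ug/mL final), 30 min dark, luminescence read.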
Numbers without * were called inactive; ? = inconclusive; . = not tested or not shown; [ ] = remark or other dose. Calls follow the shape of the dose curve; as a rule, active = well fitted curve in the direction sought with a large enough effect; inconclusive = small, poorly fitted or top-dose-only effect, or another doubt; inactive = no such curve, though single readings can be large; an effect the other way counts as inactive or inconclusive. Potency is read from the fitted curve at half-maximal effect.

SMILES	L3MBTL1 block	G9a block	Sfp PPTase inh	BAZ2B inh	JMJD2A Tudor	HP1b chromo inh
NS(=O)(=O)c1ccc(-c2ccc(/C=C3\NC(=S)NC3=O)o2)cc1	13µM*	8.9µM*	5.6µM*	50µM*	25µM*	?
CC(=O)c1cccc(NC(=O)COc2ccc3oc(=O)cc(C)c3c2)c1	.	-11%[12.7 µM]	10%	4%	-1%	45%
CCC(Sc1ncnc2sc(C)c(C)c12)C(=O)OC (stereo unspecified)	.	2µM*	0%	?	-20%	65%
COc1ccc(NC(=O)CC2C(=O)N(c3cccc(C)c3)C(=O)N2C2CCCCC2)cc1 (stereo unspecified)	.	-19%[59 µM]	?	-18%	-19%	31%
c1ccc2c(c1)ccc1ncccc12	.	-1%	3%	-15%	2%	20%
Cc1ccc(Cl)cc1N1CCN(C(=O)c2noc3c2CCCC3)CC1	.	16%[59 µM]	.	45%[57.1 µM]	22%	36%
O=C1C=C(c2ccccc2)C(=O)N1Nc1ccccc1	.	8.9µM*	10µM*	-5%	-12%	21%
Cc1ccc(C(C)(O)CS(=O)(=O)Cc2ccccc2)cc1 (stereo unspecified)	.	56µM*	1%	-25%	-5%	66%
Cc1ccc(NC2=C/C(=N/S(=O)(=O)c3cccs3)c3ccccc3C2=O)cc1C	-11%	0%[59 µM]	18%	?	-24%	-17%
Cc1cccc(C(=O)NCCc2nc3ccccc3n2Cc2ccc(Cl)cc2)c1	.	-7%[59 µM]	.	1%	-18%	28%
O=C(c1ccco1)N1CCN(C(=O)c2cnn3c2NC(c2cccs2)CC3C(F)(F)F)CC1 (stereo unspecified)	-3%	16%[59 µM]	15%	-5%	-8%	17%
Cc1ccc(Nc2cc(C(=O)NC3CCCC3)c3ccccc3n2)c(C)c1	.	-4%[59 µM]	.	.	-21%	12%
Cc1ccc(C(=O)C[n+]2ccccc2)cc1	.	14µM*	8%	3%	-7%	20%
O=C(O)c1ccc(NC(=S)NC(=O)c2ccc(-c3ccccc3)cc2)cc1	.	18µM*	?	?	?	?
Cc1c(-n2c(-c3ccccc3Cl)n[nH]c2=S)c(=O)n(-c2ccccc2)n1C	-14%	45µM*	?	?	?	50%
O=C(O)c1ccccc1OS(=O)(=O)O	.	.	3%	.	.	.
c1cc2c(cc1C1CCCCC1)c1c3n2CCN=C3CCC1	8%	?	79µM*	0%	?	-10%
C/C(=C\CO)CCO	.	.	4%	.	.	.
COCCN1CCn2c(nc3cc(NC(=O)Cn4nc(C)c5ccccc5c4=O)ccc32)C1	-12%	?	-14%	10%	-15%	24%
NC(=O)c1c(N)sc2c1CCCC2	0%	2.5µM*	25µM*	?	-32%	2%
CCOC(=O)c1c(NC(=O)COC)sc(C(C)=O)c1C	-10%	?	1%	-23%	2%	21%
COc1ccc(/C=C2\SC(=S)N(NS(=O)(=O)c3ccccc3)C2=O)c(OC)c1	.	?	?	-21%	-26%	6%
COc1ccccc1CNC(=O)c1ccc(-c2ccccc2)cc1	-2%	45µM*	?	-5%	-6%	33%
Cc1cccc(NC(=O)/C(C#N)=C\c2cccnc2)c1	3%	50µM*	10%	8%	-14%	-4%
COc1ccc(C(=S)N2CCOCC2)cc1OS(=O)(=O)c1ccccc1[N+](=O)[O-]	-11%	3.2µM*	-29%	-13%	-29%	?
SMILES	L3MBTL1 block	G9a block	Sfp PPTase inh	BAZ2B inh	JMJD2A Tudor	HP1b chromo inh
Oc1cccnc1CN1CCOCC1	.	.	.	.	7.9µM*	30%
COC(=O)c1cc(S(=O)(=O)N2CCOCC2)ccc1Sc1ccccc1N	-1%	20µM*	-21%	-7%	-22%	2%
O=C(Cc1csc2ccccc12)NCc1cccc(Br)c1	.	12%[59 µM]	.	10%	-8%	41%
CC(=O)Nc1ccc(-c2csc(N/N=C(/C)c3ccccc3)n2)cc1	.	18µM*	40µM*	?	?	-17%
Cn1c(SCC2CCCCC2)nnc1-c1ccncc1	.	-5%[12.7 µM]	9%	9%	-29%	17%
COCCn1c(=O)c(-c2cn(C)c3ccccc23)nc2cnc(Oc3ccc(OC)cc3)nc21	.	-1%[12.7 µM]	-1%	.	.	.
c1ccc(-c2csc(Nc3ncccn3)n2)cc1	1%	-1%[59 µM]	20%	8%	10%	8%
CCC(=O)Nc1nnc(-c2cccs2)s1	7%	-34%	20%	2%	8%	35%
CN(C)C(CNC(=O)c1cc(S(=O)(=O)N2CCOCC2)ccc1Cl)c1cccs1 (stereo unspecified)	.	.	.	.	-28%	29%
CC1(OC(=O)CCc2ccccc2)C(=O)C=C2C=C3CCCN3C=C2C1=O (stereo unspecified)	.	-39%[59 µM]	?	56µM*	56µM*	-9%
COc1cc(CCC(=O)OCC(=O)Nc2ccc(C)cc2Cl)cc(OC)c1OC	.	-10%	14%	-1%	-1%	1%
COc1ccc(Oc2nc(-c3ccccn3)nc3ccccc23)cc1	-17%	.	40µM*	-16%	?	6%
COc1ccc(-n2c(SCC(=O)Nc3ccc(C(=O)O)cc3)nnc2-c2ccccc2)cc1OC	.	?	15%	56µM*	-18%	47%
COc1cccc(C2NC(=O)NC(C)=C2C(=O)Nc2ccc(C)cc2)c1OC (stereo unspecified)	-2%	-1%[59 µM]	-3%	.	-1%	34%
S=c1[nH]nc(Cc2noc3ccccc23)n1-c1ccc(Cl)cc1	-11%	1.4µM*	-8%	-13%	?	0%
Cc1ccc(NC(=O)C(C)Sc2nnc(C)n2C)cc1 (stereo unspecified)	-4%[2.29 µM]	-21%[0.501 µM]	71µM*	?	-4%	19%
Cc1c(N2C(=O)c3cccc4cccc(c34)C2=O)cnn1C	4%	-49%	18%	-3%	-13%	26%
COc1cc(-c2noc(-c3ccc(N4CCOCC4)c([N+](=O)[O-])c3)n2)cc(OC)c1OC	.	?	.	-1%	-9%	42%
COc1cc(/C=C2\SC(=O)N(c3ccc(Cl)cc3)C2=O)cc([N+](=O)[O-])c1O	?	7.9µM*	-11%	7.1µM*	7.9µM*	?
